Results filed as inconclusive are left out. Active and inactive are the calls of the source. Unless noted, calls follow the shape of the dose curve; as a rule, active = well fitted curve in the direction sought with a large enough effect in the repeat runs; inconclusive = weak or mixed curves; inactive = no such curve, though single readings can be large; an effect the other way counts as inactive or inconclusive.
Tests used:
[1] = qHTS assay for small molecule agonists of the p53 signaling pathway (AID 651631; calls by dose curve; also: nearly all actives have a fitted effect of over 15% in size)
Method in brief: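 HCT-116 p53RE-bla reporter line, 16 h compound treatment at 37 °C, then fluorescence after 2 h with B/G FRET substrate.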

[2] = qHTS assay for small molecules that induce genotoxicity in human embryonic kidney cells expressing luciferase-tagged ATAD5 (AID 651632); also: nearly all actives have a fitted effect of over 15% in size
Method in brief: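 A rise in luciferase signal from ATAD5-tagged HEK293T cells marks genetic stress. Cells were exposed to compounds for 16 hr at 37C, 5% CO2, then luciferase was quantified after a 30 min room-temperature incubation with Amplite.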

[3] = qHTS assay for small molecule agonists of the p53 signaling pathway - cell viability (AID 651633; calls by dose curve;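 also: p53RE-bla HCT reporter cells with a stable beta-lactamase p53 reporter; series mostly up to about 83 µM; nearly all actives have a fitted effect of over 30% in size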)
Method in brief: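 p53RE-bla cells, seeded at 4,000 per well and rested 5 h at 37 C/5% CO2, received compounds in DMSO for 16 h at 37 C. CellTiter-Glo was then added, and luminescence was read after 30 min at room temperature to gauge cytotoxicity.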

[4] = qHTS assay for small molecules that induce genotoxicity in human embryonic kidney cells expressing luciferase-tagged ATAD5 - cell viability (AID 651634; calls by dose curve; also: nearly all actives have a fitted effect of over 25% in size)
Method in brief: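 Cytotoxicity counter-readout: after 15.5 hr compound treatment at 37C, live-cell protease activity in ATAD5-luciferase HEK293T cells measured by CellTiter-Fluor fluorescence, 30 min development at 37C.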

[5] = qHTS assay for small molecule disruptors of the mitochondrial membrane potential - cell viability (AID 720634; calls by dose curve;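 also: human HepG2 liver cancer cells; series mostly up to about 83 µM; nearly all actives have a fitted effect of over 20% in size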)
Method in brief: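 Cytotoxicity was quantified from ATP content by CellTiter-Glo luminescence in the same wells as the MMP dye read-out. HepG2 (2,000 cells/well) were plated overnight and exposed to compounds for 1 hr at 37 C.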

[6] = qHTS assay to test for compound auto fluorescence at 590 nm (red) in HepG2 cells (AID 720674)
Method in brief: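 Compound auto-fluorescence is scored relative to Rose Bengal sodium, measured at 540/590 nm in live HepG2 cultures after 1 hr compound contact (37 C, 5% CO2).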

[7] = qHTS assay to test for compound auto fluorescence at 535 nm (green) in HepG2 cells (AID 720675)
[8] = qHTS assay to test for compound auto fluorescence at 460 nm (blue) in HEK293 cells (AID 720678)
Method in brief: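 Triamterene serves as the blue fluorophore standard. Compound signal at 405/460 nm is read in HEK293 wells (2,000 cells, 10% dialyzed FBS) after overnight treatment at 37C.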

[9] = qHTS assay to test for compound auto fluorescence at 590 nm (red) in HEK293 cells (AID 720679)
Method in brief: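 We plated HEK293 cells in 10% dialyzed FBS medium, let them adhere for 4-5 hr, then added 23 nL compound. Overnight at 37C and 5% CO2 preceded fluorescence measurement at 540/590nm.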

[10] = qHTS assay to test for compound auto fluorescence at 535 nm (green) in HEK293 cells (AID 720680)
[11] = qHTS assay to test for compound auto fluorescence at 460 nm (blue) in HEK293 cell free culture (AID 720681)
Method in brief: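 Test compounds were pinned into cell-free culture medium (DMEM with 10% FBS) and fluorescence was read directly at Ex/Em 405/460 nm. Signals were expressed as fluorescence equivalents of triamterene, with DMSO vehicle as control.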

[12] = qHTS assay to test for compound auto fluorescence at 535 nm (green) in HEK293 cell free culture (AID 720682)
Method in brief: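 Steps: dispense DMEM/10% FBS into empty wells; pin in compound or DMSO; measure fluorescence at 485/535 nm. Values are fluorescein equivalents.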

[13] = qHTS assay to test for compound auto fluorescence at 590 nm (red) in HEK293 cell free culture (AID 720683)
Method in brief: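 Tox21 10K library compounds were pinned into cell-free DMEM with 10% FBS and fluorescence was read at excitation 540 nm. Activity is expressed as Rose Bengal sodium equivalency.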

[14] = qHTS assay to test for compound auto fluorescence at 590 nm (red) in HepG2 cell free culture (AID 720684)
Method in brief: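 Ex 540 / Em 590 nm read of compound in cell-free MEM (10% FBS). Rose Bengal sodium reference.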

[15] = qHTS assay to test for compound auto fluorescence at 460 nm (blue) in HepG2 cell free culture (AID 720685)
Method in brief: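 Cell-free plates of MEM plus 10% FBS received 23 nL compound or DMSO vehicle; blue-channel (405/460 nm) intensity scored against triamterene as reference fluorophore.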

[16] = qHTS assay to test for compound auto fluorescence at 535 nm (green) in HepG2 cell free culture (AID 720686)
[17] = qHTS assay to test for compound auto fluorescence at 460 nm (blue) in HepG2 cells (AID 720687)
Method in brief: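 Cells (2,000/well in MEM with 10% FBS) attached overnight at 37 C, then were exposed to compound or DMSO for 1 hr at 37 C, 5% CO2. Fluorescence read at Ex/Em 405/460 nm, expressed as triamterene-equivalent signal.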

[18] = molecular target: Glucocorticoid receptor (Homo sapiens) (UniProt P04150); test: qHTS assay to identify small molecule agonists of the glucocorticoid receptor (GR) signaling pathway (AID 720691; active = well fitted activation curve with a large enough effect in the signal ratio in the repeat runs, not every such curve was filed as active; the % refers to the signal ratio)
Glucocorticoid receptor (Homo sapiens), sequence (P04150 whole entry, looked up): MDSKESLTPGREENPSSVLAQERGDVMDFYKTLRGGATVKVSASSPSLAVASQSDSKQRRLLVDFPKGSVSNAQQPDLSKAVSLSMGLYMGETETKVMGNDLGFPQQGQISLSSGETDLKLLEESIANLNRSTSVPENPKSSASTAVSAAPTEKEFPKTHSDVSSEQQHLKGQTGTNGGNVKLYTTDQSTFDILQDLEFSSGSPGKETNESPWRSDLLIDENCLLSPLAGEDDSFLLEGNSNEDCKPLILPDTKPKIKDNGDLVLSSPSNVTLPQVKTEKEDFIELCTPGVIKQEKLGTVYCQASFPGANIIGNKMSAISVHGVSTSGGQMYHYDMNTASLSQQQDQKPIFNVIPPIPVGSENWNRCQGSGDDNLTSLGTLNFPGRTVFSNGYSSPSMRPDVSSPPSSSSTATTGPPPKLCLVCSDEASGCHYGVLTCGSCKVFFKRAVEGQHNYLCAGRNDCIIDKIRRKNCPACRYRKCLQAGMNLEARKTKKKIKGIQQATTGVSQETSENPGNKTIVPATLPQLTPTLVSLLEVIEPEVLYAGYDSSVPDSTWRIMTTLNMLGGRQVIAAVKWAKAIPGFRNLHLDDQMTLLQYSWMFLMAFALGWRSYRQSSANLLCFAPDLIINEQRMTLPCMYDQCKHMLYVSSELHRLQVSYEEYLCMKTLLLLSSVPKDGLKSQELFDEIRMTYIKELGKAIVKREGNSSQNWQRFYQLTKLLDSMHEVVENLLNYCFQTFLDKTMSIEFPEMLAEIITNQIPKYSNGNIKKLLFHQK
Method in brief: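 Agonist-mode qHTS in HeLa cells stably expressing a glucocorticoid-response-element beta-lactamase reporter. Fluorescence intensity read with FRET substrate (2 h, room temperature) after 18 h compound treatment at 37 C.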

[19] = molecular target: Glucocorticoid receptor (Homo sapiens) (UniProt P04150); test: qHTS assay to identify small molecule antagonists of the glucocorticoid receptor (GR) signaling pathway (AID 720692; active = well fitted inhibition curve with a large enough effect in the signal ratio in the repeat runs, not every such curve was filed as active; the % refers to the signal ratio)
Method in brief: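 Inhibition of dexamethasone-driven (5 nM final) beta-lactamase expression was measured in GRE-reporter HeLa cells over 18 h at 37C. Fluorescence was read after 2 h with the B/G FRET substrate at room temperature.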
% is scaled to controls: 0 for no effect and ±100 for the full control effect.

CC[N+](C)(CC)CC
inactive: Potency [1] | Potency [2] | outcome [3] | outcome [4] | outcome [5] | outcome [6] | outcome [7] | outcome [8] | outcome [9] | outcome [10] | outcome [11] | outcome [12] | outcome [13] | outcome [14] | outcome [15] | outcome [16] | outcome [17] | Potency [18] | outcome [19]

Cc1ccc(S(=O)(=O)NC(=O)NN2CC3CCCC3C2)cc1 (centres undefined)
inactive: Potency [1] | Potency [2] | outcome [3] | outcome [4] | outcome [5] | fluorescence, relative to Rose Bengal [6] 0.0207% [at 18.6 µM] | fluorescence, % of fluorescein control [7] 0.0063% [at 18.6 µM] | fluorescence, % of triamterene [8] -0.0452% [at 18.6 µM] | fluorescence, % of fluorescent control [9] -0.0362% [at 18.6 µM] | fluorescence, % of fluorescein [10] -0.0141% [at 18.6 µM] | fluorescence, % of fluorescent control [11] 0.0029% [at 18.6 µM] | activity change [12] -0.0097% [at 18.6 µM] | fluorescence, % of fluorescent control [13] 0.167% [at 18.6 µM] | fluorescence, % of fluorescent control [15] -0.0187% [at 18.6 µM] | fluorescence, % of fluorescein control [16] -0.0072% [at 18.6 µM] | fluorescence, % of fluorescent control [17] -0.0447% [at 18.6 µM]

CC(=O)SC[C@@H](C)C(=O)N1CCC[C@H]1C(=O)N[C@@H](Cc1ccccc1)C(=O)O
inactive: Potency [1] | Potency [2] | outcome [3] | outcome [4] | outcome [5] | outcome [6] | outcome [7] | outcome [8] | outcome [9] | outcome [10] | outcome [11] | outcome [12] | outcome [13] | outcome [14] | outcome [15] | outcome [16] | outcome [17]

COC(C)(C)CC(C)=O
inactive: Potency [1] | Potency [2] | outcome [3] | outcome [4] | outcome [5] | outcome [6] | outcome [7] | outcome [8] | outcome [9] | outcome [10] | outcome [11] | outcome [12] | outcome [13] | outcome [16] | outcome [17] | Potency [18]

CC(C)(O)CCCC1=CCC(C=O)CC1 (centres undefined)
inactive: Potency [1] | Potency [2] | outcome [3] | outcome [4] | outcome [5] | outcome [6] | outcome [7] | outcome [8] | outcome [9] | outcome [10] | outcome [11] | outcome [12] | outcome [13] | outcome [15] | outcome [17] | Potency [18] | outcome [19]

CC(C)(C)C(=O)CC(=O)C(C)(C)C
inactive: Potency [1] | Potency [2] | outcome [3] | outcome [4] | outcome [5] | outcome [6] | outcome [7] | outcome [8] | outcome [9] | outcome [10] | outcome [11] | outcome [12] | outcome [13] | outcome [14] | outcome [15] | outcome [17] | Potency [18] | outcome [19]

C=CC(=O)CC
inactive: Potency [1] | Potency [2] | outcome [3] | outcome [4] | outcome [5] | outcome [6] | outcome [7] | outcome [8] | outcome [9] | outcome [10] | outcome [11] | outcome [12] | outcome [13] | outcome [14] | outcome [16] | outcome [17]

O=C(O)P(=O)(O)O
inactive: Potency [1] | Potency [2] | outcome [3] | outcome [4] | outcome [5] | outcome [6] | outcome [7] | outcome [8] | outcome [9] | outcome [10] | outcome [11] | outcome [12] | outcome [13] | outcome [14] | outcome [15] | outcome [17] | Potency [18]

CCC(C)SSC(C)CC (centres undefined)
inactive: Potency [1] | Potency [2] | outcome [3] | outcome [4] | outcome [5] | outcome [6] | outcome [7] | outcome [8] | outcome [9] | outcome [10] | outcome [11] | outcome [12] | outcome [13] | outcome [14] | outcome [15] | outcome [16] | outcome [17] | Potency [18] | outcome [19]

C[C@@H](CN1CC(=O)NC(=O)C1)N1CC(=O)NC(=O)C1
inactive: Potency [1] | Potency [2] | outcome [3] | outcome [4] | outcome [5] | outcome [6] | outcome [7] | outcome [8] | outcome [9] | outcome [10] | outcome [11] | outcome [12] | outcome [13] | outcome [14] | outcome [15] | outcome [16] | outcome [17]

CCN1CCN(C(=O)N[C@@H](C(=O)N[C@@H]2C(=O)N3C(C(=O)O)=C(CSc4nnnn4C)CS[C@H]23)c2ccc(O)cc2)C(=O)C1=O
inactive: Potency [1] | Potency [2] | outcome [3] | outcome [4] | outcome [5] | outcome [6] | outcome [7] | outcome [8] | outcome [9] | outcome [10] | outcome [11] | outcome [12] | outcome [13] | outcome [15] | outcome [16] | outcome [17]

O=S(=O)(O)c1ccc(Cl)cc1
inactive: Potency [1] | Potency [2] | outcome [3] | outcome [4] | outcome [5] | outcome [6] | outcome [7] | outcome [8] | outcome [9] | outcome [10] | outcome [11] | outcome [12] | outcome [13] | outcome [14] | outcome [15] | outcome [16] | outcome [17] | Potency [18] | outcome [19]

O=C[C@@H](O)[C@H](O)[C@H](O)CO
inactive: Potency [1] | Potency [2] | outcome [3] | outcome [4] | outcome [5] | outcome [6] | outcome [7] | outcome [8] | outcome [9] | outcome [10] | outcome [11] | outcome [12] | outcome [13] | outcome [14] | outcome [16] | outcome [17]

CCCCC(CC)CCC(CC(C)C)OS(=O)(=O)O (centres undefined)
inactive: Potency [1] | Potency [2] | outcome [3] | outcome [4] | outcome [5] | outcome [6] | outcome [7] | outcome [8] | outcome [9] | outcome [10] | outcome [11] | outcome [12] | outcome [13] | outcome [14] | outcome [16] | outcome [17]

— PubChem BioAssay (Tox21)
